Growth data for three compounds are collected here from PubChem BioAssay (NCI).

About 83,000 compounds went through this panel and 20% of them were active in at least one assay; those are over-represented in the sample as a whole.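 Growth was measured after 48 h exposure to one concentration of compound in 96-well plates. Values under 10 count as active.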 Unmarked numbers belong to inactive results. Active and inactive are the calls of the source.

The subject of this assay is HL-60(TB) leukemia. Briefly: NCI-60 one-dose screen, 48 h (100 = growth as untreated, 0 = no growth, -100 = all killed). The following applies: 10 µM unless noted.
Take `CC1(C)[C@@H](O)CC[C@]2(C)[C@H]3CC[C@@H]4[C@H]5[C@H](C(=O)/C=C\c6ccccn6)CC[C@]5(O)CC[C@@]4(C)[C@]3(C)CC[C@@H]12`: the growth is -24.5% (active).

Turning to `O=S(=O)(Nc1ccc(-c2nc(-c3cccc(O)c3)c(-c3ccnc(Br)c3)[nH]2)cc1)c1ccccc1`, the growth was -9.12% (active).

`O=C(N/N=C/c1cc2ccccc2nc1Cl)c1cc(-c2nc3ccccc3[nH]2)nc2ccccc12`: the growth is 92%.
